Results filed as inconclusive are left out. The source made the active and inactive calls. Calls follow the shape of the dose curve; as a rule, active = well fitted inhibition curve with a large enough effect; inconclusive = small, poorly fitted or top-dose-only effect; inactive = flat fitted curve, though single readings scatter. Square brackets hold non-standard residues; d marks the D form. Peptide text beside a SMILES is read from it. ξ: configuration not given here. d(hArg(Et2)) = CCN=C(NCC)NCCCC[C@@H](N)C(=O)O; hArg(Et2) = CCN=C(NCC)NCCCC[C@H](N)C(=O)O; Phe(4-Cl) = N[C@@H](Cc1ccc(Cl)cc1)C(=O)O; ξ2Nal = NC(Cc1ccc2ccccc2c1)C(=O)O; 3Pal = N[C@@H](Cc1cccnc1)C(=O)O; ξP = O=C(O)C1CCCN1
% is scaled to controls: 0 for no effect and ±100 for the full control effect; potency is read from the fitted curve at half-maximal effect.

Chain of Glutathione peroxidase 1 (Homo sapiens) (P07203 whole entry, looked up): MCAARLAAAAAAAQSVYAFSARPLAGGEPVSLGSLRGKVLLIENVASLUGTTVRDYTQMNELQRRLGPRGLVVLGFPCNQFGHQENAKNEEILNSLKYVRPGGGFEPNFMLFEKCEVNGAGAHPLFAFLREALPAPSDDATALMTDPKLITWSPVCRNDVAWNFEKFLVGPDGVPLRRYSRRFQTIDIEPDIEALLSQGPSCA

This assay addresses Glutathione peroxidase 1 (Homo sapiens) (UniProt P07203). The experiment in a line: Primary qHTS Assay for Inhibitors of Recombinant Selenoprotein Glutathione Peroxidase 1 (GPX1) (AID 1845191). Also: nearly all actives have a fitted effect of over 65% in size. The following applies: recombinant GPX1, GR-coupled NADPH fluorescence, 15 min; series mostly up to 48.8 µM; activity, negative = inhibition: at the top concentration. An outline of the steps:
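GR-coupled assay: compounds preincubated 30 min at room temperature with GPX1, then reaction started with CHP; final 10 nM GPX1, 1 mM GSH, 0.5 mM CHP, 0.5 mM NADPH, 100 nM GR, 0.01% BSA, pH 7.5 Tris buffer. NADPH fluorescence (340/450 nm) read at 0 and 15 min.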
A general note: In qHTS, concentration-response curves come from the screen itself.
Regarding `COc1cccc(C(c2sc3nc(-c4ccco4)nn3c2O)N2CCN(C)CC2)c1` (stereo not given), the “activity, negative = inhibition” value was -16.7% (inactive).
For the compound `C=C1/C(=C\C=C2/CCC[C@@]3(C)C2CC[C@@H]3[C@H](C)/C=C\[C@@H](O)C2CC2)C[C@@H](O)C[C@@H]1O` (stereo not given in full), the “activity, negative = inhibition” value was -14.6% (inactive).
In the case of `O=S1(=O)CCN(CN2CCS(=O)(=O)NC2)CN1`, the “activity, negative = inhibition” value is 1.25% (inactive).
Same read-out and setting: under `CC[C@@]1(O)CC2CN(CCc3c([nH]c4ccccc34)[C@](C(=O)OC)(c3cc4c(cc3OC)N(C)C3[C@@](O)(C(N)=O)[C@H](O)[C@]5(CC)C=CCN6CC[C@@]43[C@@H]65)C2)C1` (stereo not given in full) stands -3.82% (inactive).
With `Cc1ccc(N2CCN(C(=O)CCc3c(C)nc4c(c3C)c(=O)n(C)c(=O)n4C)CC2)c(C)c1`, the outcome was inactive.
Still for that read-out and setting: the entry for `Cn1c(/C=C/C(=O)NO)ccc1/C=C/C(=O)c1cccc(F)c1` is “inactive”.
For the compound `Nc1nc(CC(=O)Nc2ccc(CCNC[C@H](O)c3ccccc3)cc2)cs1`, the Potency result was “inactive”.
Regarding `CN1CCN(C(c2ccc(Cl)cc2Cl)c2sc3nc(-c4ccco4)nn3c2O)CC1` (stereo not given), the “activity, negative = inhibition” value was -18.3% (inactive).
Regarding `CC(NC(=O)c1ccccc1N=Cc1c(O)ccc2ccccc12)c1ccccc1` (stereo not given), the Potency result is “inactive”.
Consider `CN1CCc2cc(Nc3ncc(C4CC4)c(NCCCNC(=O)C4CCC4)n3)ccc2C1`, for which the outcome was inactive.
Consider `Cc1nc2c(c(C)c1CCC(=O)N1CCN(c3ccccc3)CC1)c(=O)n(C)c(=O)n2C`, for which the result was inactive.
Turning to `CC(C)=C(C#N)C(=O)N1CCCN(c2cc(NCCC(=O)O)nc(-c3ccccn3)n2)CC1`, the outcome was inactive.
Take `C=C(C)CNc1ccc(C(C)C(=O)O)cc1` (stereo not given): the “activity, negative = inhibition” value was -16.7% (inactive).
For the compound `N#Cc1ccc(-c2csc(NN=C3CCCC3)n2)cc1`, the “activity, negative = inhibition” value was -16.3% (inactive).
On to `CCNC(=NCCCC[C@H](NC(=O)[C@H](CC(C)C)NC(=O)[C@@H](CCCCN=C(NCC)NCC)NC(=O)[C@@H](Cc1ccc(O)cc1)NC(=O)[C@@H](CO)NC(=O)[C@H](Cc1cccnc1)NC(=O)[C@H](Cc1ccc(Cl)cc1)NC(=O)C(Cc1ccc2ccccc2c1)NC(C)=O)C(=O)N1CCCC1C(=O)N[C@H](C)C(N)=O)NCC` (stereo not given in full) (Ac-[ξ2Nal][Phe(4-Cl)][3Pal][dS][dY][d(hArg(Et2))]L[hArg(Et2)][ξP][dA]-NH2), for which the “activity, negative = inhibition” value is -25.8% (inactive).
Consider `Cn1cc(C(=O)Cc2ccccc2)cc1/C=C/C(=O)NO`, for which the “activity, negative = inhibition” value is -14.2% (inactive).
Same read-out and setting: the figure for `CC(C)C(=O)SCCCCCCC(=O)Nc1nc(-c2ccccc2)cs1` is -1.07% (inactive); for `Cc1ccc(Nc2ncc(C(=O)N3CCN(c4ccc(F)cc4)CC3)c3ccccc23)cc1Cl` it is -12.7% (inactive).
Turning to `CC(C)n1cnc2c(NCc3ccccc3)nc(NCCCO)nc21`, the result was inactive.
Regarding `C/C=C(\C)C(=O)O`, the outcome was inactive.
Turning to `COc1ccc(-c2cc(-c3ccc4c(c3)NC(=O)CO4)nc3c2COc2ccc(C)cc2-3)cc1`, the result was inactive.
Same read-out and setting: the entry for `Oc1c(C(c2ccccc2)N2CCOCC2)sc2nc(-c3ccco3)nn12` (stereo not given) is “inactive”; for `O=C1NC(Nc2ccccc2)=N/C1=C\c1ccc2c(c1)OCO2` it is “inactive”.
Still for that read-out and setting: under `CN[C@@H]1[C@H](O[C@H]2[C@H](O[C@@H]3[C@@H](O)[C@H](O)[C@@H](N=C(N)N)[C@H](O)[C@H]3NC(=N)N)O[C@@H](C)[C@]2(O)CO)O[C@@H](CO)[C@H](O)[C@H]1O` stands “inactive”.
Take `Cn1cc(CN2CCN(C(c3ccccc3)c3ccccc3)CC2)cc1C#N`: the “activity, negative = inhibition” value is -6.26% (inactive).
With `CCC(Sc1nnc2c(n1)[nH]c1ccccc12)C(=O)N1c2ccccc2Sc2ccccc21` (stereo not given), the “activity, negative = inhibition” value is 3.54% (inactive).
With `CCN(CCN(C)C)C(=O)CNCc1cc(C(=O)O)ccn1`, the “activity, negative = inhibition” value was -18.1% (inactive).
With `CC1(COc2ccc(N3CCC(Oc4ccc(OC(F)(F)F)cc4)CC3)cc2)Cn2cc([N+](=O)[O-])nc2O1` (stereo not given), the “activity, negative = inhibition” value was -11.5% (inactive).
As to `COc1ccc(Cl)cc1NC(=O)Nc1cc(C)nc2ccccc12`, the “activity, negative = inhibition” value was -0.0312% (inactive).
On to `Clc1ccc(-c2csc(NN=C3CCCC3)n2)cc1`, for which the result was inactive.
Regarding `O=[N+]([O-])c1cc(S(=O)(=O)Nc2ccc(O)c3ccccc23)ccc1Cl`, the “activity, negative = inhibition” value was -22.7% (inactive).
For the compound `CCc1ccccc1N1C(=O)N(Cc2cc(=O)n3ccccc3n2)c2ccccc2S1(=O)=O`, the “activity, negative = inhibition” value was -5.59% (inactive).
For `O=C(O)C1=C(CSc2nnnn2CS(=O)(=O)O)CS[C@@H]2[C@@H](NC(=O)[C@H](O)c3ccccc3)C(=O)N12`, the Potency is 11.4 µM (active).
As to `Cc1c(C(=O)Nc2cccc(-c3nc4ccccc4s3)c2)oc2ccc(F)cc12`, the result was inactive.
Take `Cc1ccc2nc(NC(=O)CSc3nc4c(c(=O)n3C)SC(C)C4)sc2c1` (stereo not given): the “activity, negative = inhibition” value is -4.73% (inactive).
With `CN1CCN(C(c2ccc(F)cc2)c2sc3nc(-c4ccco4)nn3c2O)CC1` (stereo not given), the result was inactive.
`O=C(CCCCCCSc1ccc2ccccc2c1)NO`: the result was inactive.
In the case of `Nc1c(C(=O)Nc2ccc(F)cc2)sc2nc(-c3cccs3)cc(C(F)(F)F)c12`, the Potency was 14.3 µM (active).
Take `CCOC(=O)N[C@@H]1CC[C@@H]2[C@@H](C1)C[C@H]1C(=O)O[C@H](C)C1[C@H]2/C=C/c1ccc(-c2cccc(F)c2)cn1` (stereo not given in full): the “activity, negative = inhibition” value was -10.2% (inactive).
On to `Cc1cccc(N2C(=O)N(Cc3ccc(C(C)(C)C)cc3)c3ccccc3S2(=O)=O)c1`, for which the outcome was inactive.

The values above are taken from PubChem BioAssay (NCATS).
